Tests used:
Assay in all cases: PBM binding z-score (relative to random genomic background probes); higher = stronger binding; sequences stand for … in GC…GCGATTGACAGCGTAGAATGAAGG
[1] = system: PPARg:RXRa DBDmut IVT, anti-RXR (DBD mutation: RXRa K156A/R161A, NR concentration 270 nM, RXRa partner concentration 90 nM)
Summary of the method: (§1)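 Binding buffer was PBS pH 7.4 with 2% milk, 0.02% Triton X-100, 1 mM DTT, 0.2 mg/mL BSA and 0.4 mg/ml salmon testes DNA. In it, ligand-free nuclear receptor dimers were incubated 1 h on custom Agilent 4×180K protein-binding microarrays carrying double-stranded probes. Antibodies against each partner (one per run) detected binding, and z-scores were calculated against random background probes after regression normalization of scanned fluorescence.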

[2] = system: PPARg:RXRa IVT, anti-PPARg (NR concentration 270 nM, RXRa partner concentration 90 nM)
Summary of the method: as §1

[3] = system: PPARg DBDmut:RXRa IVT, anti-PPARg (DBD mutation: PPARg1 K132A/R137A, NR concentration 270 nM, RXRa partner concentration 90 nM)
Summary of the method: as §1

[4] = system: PPARg DBDmut IVT, anti-PPARg (DBD mutation: PPARg1 K132A/R137A, NR concentration 270 nM)
Summary of the method: as §1

[5] = system: PPARg homodimer (NR concentration 180 nM)
Summary of the method: as §1

[6] = system: PXR:RXRa (NR concentration 270 nM, RXRa partner concentration 90 nM)
Summary of the method: as §1

[7] = system: PXR homodimer (NR concentration 270 nM)
Summary of the method: as §1

[8] = system: RARa:RXR (NR concentration 270 nM, RXRa partner concentration 90 nM)
Summary of the method: as §1

[9] = system: RARa homodimer (NR concentration 270 nM)
Summary of the method: as §1

[10] = system: RARb:RXRa (NR concentration 270 nM, RXRa partner concentration 90 nM)
Summary of the method: as §1

[11] = system: RARb homodimer (NR concentration 270 nM)
Summary of the method: as §1

[12] = system: RARg homodimer (NR concentration 270 nM)
Summary of the method: as §1

[13] = system: RXRa DBDmut IVT, anti-RXR (DBD mutation: RXRa K156A/R161A, NR concentration 90 nM)
Summary of the method: as §1

[14] = system: RXRa homodimer (NR concentration 180 nM)
Summary of the method: as §1

[15] = system: THRa:RXRa (NR concentration 90 nM, RXRa partner concentration 90 nM)
Summary of the method: as §1

[16] = system: THRa homodimer (NR concentration 90 nM)
Summary of the method: as §1

[17] = system: VDR:RXRa (NR concentration 270 nM, RXRa partner concentration 90 nM)
Summary of the method: as §1

[18] = system: VDR homodimer (NR concentration 270 nM)
Summary of the method: as §1

[19] = system: RARg:RXRa (NR concentration 270 nM, RXRa partner concentration 90 nM)
Summary of the method: as §1

CCTCGGAGGTCAGAAGGTCAGAGCTGTCCGCTTT
PBM binding z-score [1]: 2.53
PBM binding z-score [2]: 3.5
PBM binding z-score [3]: -1.11
PBM binding z-score [4]: -1.86
PBM binding z-score [5]: 5.71
PBM binding z-score [6]: 4.71
PBM binding z-score [7]: 0.603
PBM binding z-score [8]: 6.73
PBM binding z-score [9]: 0.835
PBM binding z-score [10]: 5.16
PBM binding z-score [11]: 5.21
PBM binding z-score [12]: 7.12
PBM binding z-score [13]: 2.31
PBM binding z-score [14]: 6.44
PBM binding z-score [15]: 3.41
PBM binding z-score [16]: 0.451
PBM binding z-score [17]: 4.38
PBM binding z-score [18]: 1.47

CATACAGGGACAGCTAGGCCAGAGTAGGGACGGC
PBM binding z-score [1]: -0.69
PBM binding z-score [2]: -0.181
PBM binding z-score [3]: -1.17
PBM binding z-score [4]: 0.371
PBM binding z-score [5]: -0.647
PBM binding z-score [6]: -0.731
PBM binding z-score [7]: -0.605
PBM binding z-score [8]: -0.361
PBM binding z-score [9]: 0.0521
PBM binding z-score [10]: 0.723
PBM binding z-score [11]: 0.286
PBM binding z-score [19]: 0.368
PBM binding z-score [12]: 0.718
PBM binding z-score [13]: -0.689
PBM binding z-score [15]: 0.703
PBM binding z-score [16]: 0.148
PBM binding z-score [18]: -0.709

CAAACTAGGTCACGAAAGGGCAAAGTCGAATGAC
PBM binding z-score [1]: 8.03
PBM binding z-score [2]: 9.13
PBM binding z-score [3]: 2.95
PBM binding z-score [4]: 1.67
PBM binding z-score [5]: 4.28
PBM binding z-score [6]: 5.85
PBM binding z-score [7]: 0.485
PBM binding z-score [8]: 5.03
PBM binding z-score [9]: 2.03
PBM binding z-score [10]: 4.99
PBM binding z-score [11]: 4.43
PBM binding z-score [19]: 5.81
PBM binding z-score [12]: 6.33
PBM binding z-score [13]: 1.77
PBM binding z-score [15]: 4.54
PBM binding z-score [16]: 1.42
PBM binding z-score [18]: 1.35

TAGCCTAGGTCATGCGGGCCAGTATAGTGTCGGC
PBM binding z-score [1]: 1.77
PBM binding z-score [2]: 2.76
PBM binding z-score [3]: -0.107
PBM binding z-score [4]: -0.0866
PBM binding z-score [5]: 0.667
PBM binding z-score [6]: 1.37
PBM binding z-score [7]: -0.724
PBM binding z-score [8]: 2.44
PBM binding z-score [9]: -0.846
PBM binding z-score [10]: 3.66
PBM binding z-score [11]: 2.89
PBM binding z-score [19]: 3.98
PBM binding z-score [12]: 4.4
PBM binding z-score [13]: 0.813
PBM binding z-score [15]: 3.02
PBM binding z-score [16]: 0.858
PBM binding z-score [18]: 0.814

CCTTACGGGTAACTCCAGGTTATAGCATCGGAGT
PBM binding z-score [1]: 0.404
PBM binding z-score [2]: 0.565
PBM binding z-score [3]: 0.241
PBM binding z-score [4]: -0.665
PBM binding z-score [5]: 0.705
PBM binding z-score [6]: 0.705
PBM binding z-score [7]: 0.14
PBM binding z-score [8]: 0.64
PBM binding z-score [9]: 0.018
PBM binding z-score [10]: 0.315
PBM binding z-score [11]: 0.239
PBM binding z-score [12]: 0.528
PBM binding z-score [13]: -0.483
PBM binding z-score [14]: 0.381
PBM binding z-score [15]: 3.22
PBM binding z-score [16]: 0.292
PBM binding z-score [17]: 0.375
PBM binding z-score [18]: 0.21

TGAATGAAGTTAAAGATCAGGGAACGTGGCGTCG
PBM binding z-score [1]: -0.838
PBM binding z-score [2]: -0.0985
PBM binding z-score [3]: 0.102
PBM binding z-score [4]: 0.236
PBM binding z-score [5]: -0.094
PBM binding z-score [6]: -0.563
PBM binding z-score [7]: -0.811
PBM binding z-score [8]: -0.169
PBM binding z-score [9]: -0.374
PBM binding z-score [10]: -0.227
PBM binding z-score [11]: -1
PBM binding z-score [19]: -0.156
PBM binding z-score [12]: 0.00438
PBM binding z-score [13]: -0.803
PBM binding z-score [15]: -0.586
PBM binding z-score [16]: -1.06
PBM binding z-score [18]: -0.533

AGTAGCAGGCCAAGGGTCACTCAAGATTAGTCCG
PBM binding z-score [1]: 0.462
PBM binding z-score [2]: 3.88
PBM binding z-score [3]: -0.464
PBM binding z-score [4]: -0.976
PBM binding z-score [5]: 1.7
PBM binding z-score [6]: 3.19
PBM binding z-score [7]: -0.0466
PBM binding z-score [8]: 4.3
PBM binding z-score [9]: 0.186
PBM binding z-score [10]: 3.65
PBM binding z-score [11]: 3.98
PBM binding z-score [19]: 4.29
PBM binding z-score [12]: 3.86
PBM binding z-score [13]: 0.553
PBM binding z-score [15]: 2.76
PBM binding z-score [16]: 0.326
PBM binding z-score [18]: 1.46

AGTCAAAGTTCAGGACGAGGTACCGTAAAGCACG
PBM binding z-score [1]: -0.264
PBM binding z-score [2]: 0.999
PBM binding z-score [3]: -0.0468
PBM binding z-score [4]: -0.427
PBM binding z-score [5]: 0.643
PBM binding z-score [6]: 2.17
PBM binding z-score [7]: 0.824
PBM binding z-score [8]: 2.02
PBM binding z-score [9]: 0.582
PBM binding z-score [10]: 4.34
PBM binding z-score [11]: 3.04
PBM binding z-score [12]: 4.98
PBM binding z-score [13]: 2.91
PBM binding z-score [14]: 3.07
PBM binding z-score [15]: 2.66
PBM binding z-score [16]: 0.724
PBM binding z-score [17]: 2.08
PBM binding z-score [18]: 1.78

CAAACTAGGTCACAGAGGACAAAGTCCGTGCGTA
PBM binding z-score [1]: 8.78
PBM binding z-score [2]: 9.01
PBM binding z-score [3]: 7.7
PBM binding z-score [4]: 3.32
PBM binding z-score [5]: 4.15
PBM binding z-score [6]: 3.52
PBM binding z-score [7]: 2.3
PBM binding z-score [8]: 3.22
PBM binding z-score [9]: 1.21
PBM binding z-score [10]: 4.54
PBM binding z-score [11]: 3.93
PBM binding z-score [19]: 4.96
PBM binding z-score [12]: 6.01
PBM binding z-score [13]: 2.36
PBM binding z-score [15]: 3.89
PBM binding z-score [16]: 1.94
PBM binding z-score [18]: 3.57

GATACGGGGTCAGCTAGAGGCCAGAGTATGGAAA
PBM binding z-score [1]: 3.12
PBM binding z-score [2]: 4.66
PBM binding z-score [3]: 1.44
PBM binding z-score [4]: 0.481
PBM binding z-score [5]: 4.42
PBM binding z-score [6]: 5.75
PBM binding z-score [7]: 0.6
PBM binding z-score [8]: 6.84
PBM binding z-score [9]: 0.888
PBM binding z-score [10]: 5.15
PBM binding z-score [11]: 4.12
PBM binding z-score [12]: 6.6
PBM binding z-score [13]: 3.39
PBM binding z-score [14]: 7.4
PBM binding z-score [15]: 4.28
PBM binding z-score [16]: 1.14
PBM binding z-score [17]: 5.72
PBM binding z-score [18]: 2.68

TCTCGGATGACACGAAAGGTCAGAGCTCGACATC
PBM binding z-score [1]: 1.88
PBM binding z-score [2]: 1.33
PBM binding z-score [3]: 0.619
PBM binding z-score [4]: 1.03
PBM binding z-score [5]: 3.4
PBM binding z-score [6]: 3.7
PBM binding z-score [7]: 0.17
PBM binding z-score [8]: 4.37
PBM binding z-score [9]: 1.07
PBM binding z-score [10]: 3.68
PBM binding z-score [11]: 4.3
PBM binding z-score [19]: 4.19
PBM binding z-score [12]: 3.99
PBM binding z-score [13]: 1.08
PBM binding z-score [15]: 2.79
PBM binding z-score [16]: 0.526
PBM binding z-score [18]: 0.594

CAAACTAGGTCACAGAGGGCAAAGTCCGTGCGTA
PBM binding z-score [1]: 8.48
PBM binding z-score [2]: 8.83
PBM binding z-score [3]: 5.61
PBM binding z-score [4]: 4.71
PBM binding z-score [5]: 1.95
PBM binding z-score [6]: 4.26
PBM binding z-score [7]: 4.07
PBM binding z-score [8]: 3.86
PBM binding z-score [9]: 0.666
PBM binding z-score [10]: 4.54
PBM binding z-score [11]: 4.14
PBM binding z-score [19]: 5.05
PBM binding z-score [12]: 5.61
PBM binding z-score [13]: 2.45
PBM binding z-score [15]: 3.87
PBM binding z-score [16]: 1.55
PBM binding z-score [18]: 4.18

CAGCCTAGTTCAGGGCCAGTATAGGAGGAACGTT
PBM binding z-score [1]: -0.416
PBM binding z-score [2]: -0.592
PBM binding z-score [3]: -0.87
PBM binding z-score [4]: -0.941
PBM binding z-score [5]: -0.37
PBM binding z-score [6]: -0.0793
PBM binding z-score [7]: 0.431
PBM binding z-score [8]: -0.13
PBM binding z-score [9]: -0.131
PBM binding z-score [10]: 1.05
PBM binding z-score [11]: 0.7
PBM binding z-score [12]: 0.665
PBM binding z-score [13]: 0.532
PBM binding z-score [14]: 0.15
PBM binding z-score [15]: -0.00106
PBM binding z-score [16]: -0.234
PBM binding z-score [17]: -0.0838
PBM binding z-score [18]: 0.209

Source: the supplement of paper PMC6555819
